{"source": "PubChem BioAssay (NCATS)", "note": "Records with an inconclusive call do not appear. Calls of active or inactive are those of the source. Calls come from the whole dose curve; tested in HEK293 reporter line. % is set by controls: 0 for no effect and ±100 for the full control effect; potency is the fitted concentration of half-maximal effect.", "data": [{"assay": "qHTS for Inhibitors of the Functional Ribonucleoprotein Complex (vRNP) of Lymphocytic Choriomeningitis Arenaviruses (LCMV): Viability assay - alamar blue signal for LCMV Primary Screen (AID 1347085); note: nearly all actives have a fitted effect of over 80% in size", "settings": "alamar blue viability counter-screen, LCMV vRNP screen cells; series mostly up to 57.5 µM; activity change, negative = lower viability: at the top concentration", "values": [{"smiles": "CCCC(=O)OCC", "activity change, negative = lower viability": "8.65% [at 115 µM] (inactive)"}, {"smiles": "CC(=O)O[C@]1(C(C)=O)CC[C@@H]2[C@@H]3C[C@H](C)C4=CC(=O)CC[C@]4(C)[C@H]3CC[C@@]21C", "activity change, negative = lower viability": "-6.48% (inactive)"}, {"smiles": "CO[C@H]1C=CO[C@@]2(C)Oc3c(C)c(O)c4c(O)c(c(C=NN5CCN(C)CC5)c(O)c4c3C2=O)NC(=O)C(C)=CC=C[C@H](C)[C@H](O)[C@@H](C)[C@@H](O)[C@@H](C)[C@H](OC(C)=O)[C@H]1C", "activity change, negative = lower viability": "1.58% [at 19.1 µM] (inactive)"}, {"smiles": "CC1(C)C2CC1[C@@](C)(O)[C@H](O)C2", "note": "(stereo not given in full)", "activity change, negative = lower viability": "10.6% (inactive)"}, {"smiles": "CCCCCCCCCCCCCC/C(C(=O)O)=C(\\C)C(=O)O", "activity change, negative = lower viability": "3.38% (inactive)"}, {"smiles": "CC/C=C\\CCOC(C)OCC", "note": "(stereo not given)", "activity change, negative = lower viability": "22.5% [at 115 µM] (inactive)"}, {"smiles": "CC(C)(O)[C@@H]1CC(=O)[C@]2(C)[C@H](CC[C@@]3(C)[C@H](c4ccoc4)OC(=O)[C@H]4O[C@]432)[C@@]1(C)/C=C\\C(=O)O", "activity change, negative = lower viability": "15.9% (inactive)"}, {"smiles": "C[C@@H]1CC[C@]2(C(=O)O[C@@H]3O[C@H](CO)[C@@H](O)[C@H](O)[C@H]3O)CC[C@]3(C)C(=CCC4[C@@]5(C)C[C@@H](O)[C@H](O)[C@@](C)(C(=O)O[C@@H]6[C@H](O)C[C@@]7(C)C(CC[C@]8(C)C7CC=C7[C@H]9[C@](C(=O)O[C@@H]%10O[C@H](CO)[C@@H](O)[C@H](O)[C@H]%10O)(CC[C@@H](C)[C@@]9(C)O)CC[C@]78C)[C@@]6(CO)C(=O)O)C5CC[C@]43C)[C@@H]2[C@]1(C)O", "note": "(stereo not given in full)", "activity change, negative = lower viability": "-2.67% (inactive)"}, {"smiles": "COC(/C=C(\\C)CCC=C(C)C)OC", "activity change, negative = lower viability": "6.46% [at 115 µM] (inactive)"}, {"smiles": "CC(O)[C@H]1CC[C@H]2[C@@H]3CC[C@H]4C[C@@H](O)CC[C@]4(C)[C@H]3C(=O)C[C@]12C", "note": "(stereo not given in full)", "activity change, negative = lower viability": "-1.3% (inactive)"}, {"smiles": "CCc1ccc(C=C2SC(=S)NC2=O)cc1", "activity change, negative = lower viability": "16.8% (inactive)"}, {"smiles": "CC1=CC=C(C(C)C)CC1", "activity change, negative = lower viability": "7.86% [at 115 µM] (inactive)"}, {"smiles": "C=C1[C@H]2O[C@H]2[C@@H](OC(C)=O)[C@@]2(C)[C@@H](OC(C)=O)C[C@@H](OC(C)=O)[C@@](C)(O)[C@@H]2[C@@H](OC(C)=O)[C@@]2(O)[C@@H](C)C(=O)O[C@H]2[C@H]1Cl", "activity change, negative = lower viability": "17.5% (inactive)"}, {"smiles": "C=C(C)C1CCC(C)(O)CC1", "note": "(stereo not given)", "activity change, negative = lower viability": "5.7% [at 115 µM] (inactive)"}, {"smiles": "Cc1c[nH]c(C=C2C(=O)Nc3ccccc32)c1CCC(=O)O", "activity change, negative = lower viability": "-3.02% (inactive)"}, {"smiles": "C[C@]12CC[C@@H](O)CC1=CC(=O)C1C2CC[C@]2(C)C(=O)[C@H](O)CC12", "note": "(stereo not given in full)", "activity change, negative = lower viability": "21.3% (inactive)"}, {"smiles": "CC1(C)C=Cc2c(c3ccccc3[nH]c2=O)O1", "activity change, negative = lower viability": "-10% (inactive)"}, {"smiles": "C[C@@H]1CC[C@H]2[C@H](C)[C@H]3CC[C@H]4C5[C@@H](O)CC6=CC(=O)CC[C@]6(C)[C@H]5C[C@H]4C3C(=O)N2C1", "note": "(stereo not given in full)", "activity change, negative = lower viability": "8.24% (inactive)"}, {"smiles": "O=C1N[C@@H](Cc2c[nH]c3ccccc23)C(=O)N[C@H]1Cc1c[nH]c2ccccc12", "activity change, negative = lower viability": "-9.29% (inactive)"}, {"smiles": "CN1CC[C@@]2([C@@]34CCN(C)C3Nc3ccccc34)c3ccccc3NC12", "note": "(stereo not given in full)", "activity change, negative = lower viability": "2.19% (inactive)"}, {"smiles": "Cc1cc(Nc2nc(N[C@@H](C)c3ccc(F)cc3)c(C#N)cc2F)n[nH]1", "Potency": "10.9 µM (active)"}, {"smiles": "CC(C)(O[C@@H]1O[C@H](CO)[C@@H](O)[C@H](O)[C@H]1O)[C@@H]1CC=C(C(=O)O)CC1", "activity change, negative = lower viability": "7.23% (inactive)"}, {"smiles": "COc1c2ccoc2c(OC[C@@H](OC(C)=O)C(C)(C)O)c2oc(=O)ccc12", "activity change, negative = lower viability": "-5.59% (inactive)"}, {"smiles": "S=C(NCc1ccccc1)NCc1ccccc1", "activity change, negative = lower viability": "15.3% (inactive)"}, {"smiles": "C[C@@H]1O[C@@H](O[C@H]2[C@H](O)[C@@H](O)[C@H](Oc3c(-c4ccc(O)c(O)c4)oc4cc(O)cc(O)c4c3=O)O[C@@H]2CO)[C@H](O)[C@H](O)[C@H]1O", "activity change, negative = lower viability": "11.1% (inactive)"}, {"smiles": "C=C[C@@H]1CN2CC[C@@H]1C[C@H]2[C@H](O)c1ccnc2ccc(OC)cc12", "activity change, negative = lower viability": "-0.643% (inactive)"}, {"smiles": "CCCCCCCCCCCC", "activity change, negative = lower viability": "12.6% [at 115 µM] (inactive)"}, {"smiles": "C=CC[C@]12C=C(OC)C(=O)C=C1O[C@@H](c1ccc3c(c1)OCO3)[C@H]2C", "activity change, negative = lower viability": "-9.3% (inactive)"}, {"smiles": "O=C(O)CCc1ccccc1", "activity change, negative = lower viability": "20.7% [at 115 µM] (inactive)"}, {"smiles": "COc1cc2c(cc1O)CC[n+]1cc3c(OC)c(OC)ccc3cc1-2", "activity change, negative = lower viability": "24.5% (inactive)"}, {"smiles": "COc1ccc2[nH]cc(CCO)c2c1", "activity change, negative = lower viability": "-2.35% (inactive)"}, {"smiles": "COC(=O)C(O)C(O)(CCC(C)C)C(=O)OC1C(OC)=CC23CCCN2CCc2cc4c(cc2C13)OCO4", "note": "(stereo not given)", "activity change, negative = lower viability": "-148% (inactive)"}, {"smiles": "O=Cc1cc2ccccc2o1", "activity change, negative = lower viability": "10.2% [at 115 µM] (inactive)"}, {"smiles": "COc1cc(CCc2ccccc2)c(C(=O)O)c(O)c1C/C=C(/C)CCC=C(C)C", "activity change, negative = lower viability": "17.2% (inactive)"}, {"smiles": "CC(C)=CCC/C(C)=C/CC/C(C)=C/CCC1(C)CCc2cc(O)ccc2O1", "note": "(stereo not given)", "activity change, negative = lower viability": "8.45% (inactive)"}, {"smiles": "CC(Cc1c[nH]c2ccccc12)C(=O)O", "note": "(stereo not given)", "activity change, negative = lower viability": "4.93% (inactive)"}, {"smiles": "O=C(CO)c1c[nH]c2ccccc12", "activity change, negative = lower viability": "-28.9% (inactive)"}, {"smiles": "CC(C)(O[C@@H]1O[C@H](CO)[C@@H](O)[C@H](O)[C@H]1O)[C@H]1Cc2cc3ccc(=O)oc3cc2O1", "activity change, negative = lower viability": "-3.41% (inactive)"}, {"smiles": "COc1cc2c(cc1CC=C(C)C)C(=O)C[C@@H](c1ccc(O)cc1)O2", "activity change, negative = lower viability": "-19.5% (inactive)"}, {"smiles": "COc1c(C(=O)/C=C/c2ccccc2)ccc2c1C=CC(C)(C)O2", "activity change, negative = lower viability": "11.7% (inactive)"}]}]}
